Results published in PubChem BioAssay (NCI).
About 79,000 compounds went through this panel and 15% of them were active in at least one assay; those are over-represented in the sample as a whole. Calls of active or inactive are those of the source. No stated cut-off is given here; in the data, active means growth inhibition above about 70%; inactive means the rest.

How the values were obtained:
[1] = NCI Yeast Anticancer Drug Screen. Data for the rad52 strain (AID 147);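 further: 0% = growth of vehicle-treated control cultures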; conditions: S. cerevisiae rad52 mutant growth inhibition, stronger effect = higher value
Summary of the method: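 Read-out: growth inhibition versus vehicle-treated controls. Cells were a DNA repair-deficient yeast strain treated with compounds.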

[2] = NCI Yeast Anticancer Drug Screen. Data for the wt1 strain (AID 149);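 further: 0% = growth of vehicle-treated wt1 cultures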; conditions: S. cerevisiae wt1 strain (SPY 50644) growth inhibition, stronger effect = higher value
Summary of the method: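 wt1 yeast, compound-treated; % growth inhibition vs vehicle control.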

[3] = NCI Yeast Anticancer Drug Screen. Data for the rad50EPP+ strain (AID 151);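 further: 0% = growth of vehicle-treated control cultures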; conditions: S. cerevisiae rad50 mutant strain, stronger effect = higher value
Summary of the method: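 Growth inhibition read against vehicle controls in rad50EPP+ yeast, a strain altered in DNA damage repair, after compound exposure.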

[4] = NCI Yeast Anticancer Drug Screen. Data for the mgt1 strain (AID 153); conditions: S. cerevisiae mgt1 mutant growth inhibition, stronger effect = higher value
Summary of the method: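 mgt1 yeast grown with test compound; read-out is growth inhibition versus vehicle-treated cultures.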

[5] = NCI Yeast Anticancer Drug Screen. Data for the rad50 strain (AID 155);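 further: 0% = growth of vehicle-only cultures of the same strain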; conditions: S. cerevisiae rad50 strain growth inhibition, stronger effect = higher value
Summary of the method: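 Genetically altered yeast (DNA repair pathway); compound treatment; growth inhibition vs vehicle ctrl.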

[6] = NCI Yeast Anticancer Drug Screen. Data for the mec2-1 strain (AID 157); conditions: S. cerevisiae mec2-1 strain, stronger effect = higher value
Summary of the method: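 Yeast mec2-1 mutant treated with compound. Readout: growth inhibition vs vehicle controls.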

[7] = NCI Yeast Anticancer Drug Screen. Data for the rad14 strain (AID 159);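 further: 0% = growth of vehicle-treated control cultures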; conditions: S. cerevisiae rad14 strain growth inhibition, stronger effect = higher value
Summary of the method: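 Test compounds were applied to a repair-deficient yeast strain. Its growth was then compared with that of cultures given vehicle alone, and inhibition was expressed relative to those controls.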

[8] = NCI Yeast Anticancer Drug Screen. Data for the sgs1 mgt1 strain (AID 161);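 further: 0% = growth of cultures given vehicle only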; conditions: S. cerevisiae sgs1 mgt1 strain, stronger effect = higher value
Summary of the method: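 Mutant yeast exposed to compound; growth scored against vehicle-only wells.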

[9] = NCI Yeast Anticancer Drug Screen. Data for the CLN2oe strain (AID 163);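 further: 0% = growth of vehicle-only control cultures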; conditions: S. cerevisiae CLN2oe strain, stronger effect = higher value
Summary of the method: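 Read-out: yeast growth inhibition, expressed relative to vehicle-only controls. The strain bears an engineered cell-cycle alteration.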

[10] = NCI Yeast Anticancer Drug Screen. Data for the cln2 rad14 strain (AID 165);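 further: 0% = growth equal to vehicle treated cultures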; conditions: S. cerevisiae cln2 rad14 strain, stronger effect = higher value
Summary of the method: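 cln2 rad14 yeast strain; compound exposure; growth inhibition read vs vehicle controls.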

[11] = NCI Yeast Anticancer Drug Screen. Data for the bub3 strain (AID 167); conditions: S. cerevisiae bub3 mutant strain, stronger effect = higher value
Summary of the method: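 Yeast carrying a defined mutation is treated with each compound, and growth is compared with that of vehicle-exposed cells to give inhibition.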

[12] = NCI Yeast Anticancer Drug Screen. Data for the wt2 strain (AID 169);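 further: 0% = growth of vehicle-treated yeast cultures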; conditions: S. cerevisiae wt2 strain growth inhibition, stronger effect = higher value
Summary of the method: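 Read-out: growth inhibition versus vehicle-treated control cultures after compound exposure of the yeast strain.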

[13] = NCI Yeast Anticancer Drug Screen. Data for the mlh1 strain (AID 171);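 further: 0% = growth of vehicle-treated control cultures of the same strain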; conditions: S. cerevisiae mlh1 strain growth inhibition, stronger effect = higher value
Summary of the method: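 Read-out: growth inhibition versus vehicle controls. Strain: engineered yeast with a defined DNA repair or cell cycle defect, compound-treated.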

[14] = NCI Yeast Anticancer Drug Screen. Data for the sgs1 strain (AID 173);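 further: 0% = growth of vehicle-only control cultures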; conditions: S. cerevisiae sgs1 mutant, stronger effect = higher value
Summary of the method: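 Read-out: yeast growth inhibition relative to vehicle controls, following compound exposure of a strain with a defined DNA repair/cell cycle alteration.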

[15] = NCI Yeast Anticancer Drug Screen. Data for the mlh1 rad18 strain (AID 175); conditions: S. cerevisiae mlh1 rad18 strain growth inhibition, stronger effect = higher value
Summary of the method: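 Yeast w/ defined DNA-repair lesions; compound exposure; growth vs vehicle controls → % inhibition.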

[16] = NCI Yeast Anticancer Drug Screen. Data for the rad18 strain (AID 177); conditions: S. cerevisiae rad18 mutant growth inhibition, stronger effect = higher value
Summary of the method: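 Readout: growth inhibition vs vehicle controls. Cells: genetically altered yeast strain, DNA repair defect.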

[17] = at 5.0 µM (retest, dose inferred, filed as 0.5)
[18] = at 50.0 µM (retest, dose inferred, filed as 5.0)

Measured: growth inhibition

S=c1[nH]c2c(Cl)c(Cl)c(Cl)c(Cl)c2[nH]1
inactive: [1]; at 1.2 µM 13% | [1]; at 3.7 µM 6% | [1]; at 11.0 µM 45% | [2]; at 1.2 µM 16% | [2]; at 3.7 µM -4% | [2]; at 11.0 µM 33% | [3]; at 1.2 µM 13% | [3]; at 3.7 µM 20% | [4]; at 1.2 µM 9% | [4]; at 3.7 µM 15% | [5]; at 1.2 µM -5% | [5]; at 3.7 µM -2% | [5]; [17] 33% | [5]; at 11.0 µM 59% | [6]; at 1.2 µM -28% | [6]; at 3.7 µM -11% | [6]; [17] 44% | [6]; at 11.0 µM 48% | [7]; at 1.2 µM -11% | [7]; at 3.7 µM 4% | [7]; at 11.0 µM 50% | [8]; [17] -10% | [9]; at 1.2 µM 9% | [9]; at 3.7 µM 3% | [9]; at 11.0 µM 48% | [10]; [17] 61% | [11]; at 1.2 µM -5% | [11]; at 3.7 µM 4% | [11]; [17] 44% | [11]; at 11.0 µM 66% | [12]; at 1.2 µM -12% | [12]; at 3.7 µM -3% | [12]; at 11.0 µM 24% | [13]; at 1.2 µM 2% | [13]; at 3.7 µM 22% | [14]; at 1.2 µM -3% | [14]; at 3.7 µM 10% | [14]; at 11.0 µM 54% | [15]; [17] 26% | [16]; at 1.2 µM 5% | [16]; at 3.7 µM 12% | [16]; at 11.0 µM 42%
active: [1]; at 33.0 µM 97% | [1]; at 100.0 µM 94% | [2]; at 33.0 µM 98% | [2]; at 100.0 µM 96% | [3]; at 11.0 µM 81% | [3]; at 33.0 µM 96% | [3]; at 100.0 µM 95% | [4]; at 11.0 µM 78% | [4]; at 33.0 µM 99% | [4]; at 100.0 µM 93% | [5]; at 33.0 µM 98% | [5]; [18] 92% | [5]; at 50.0 µM 90% | [5]; at 100.0 µM 96% | [6]; at 33.0 µM 98% | [6]; [18] 98% | [6]; at 50.0 µM 91% | [6]; at 100.0 µM 96% | [7]; at 33.0 µM 99% | [7]; at 100.0 µM 96% | [8]; [18] 97% | [9]; at 33.0 µM 97% | [9]; at 100.0 µM 95% | [10]; [18] 95% | [11]; at 33.0 µM 98% | [11]; [18] 95% | [11]; at 100.0 µM 95% | [12]; at 33.0 µM 96% | [12]; at 100.0 µM 96% | [13]; at 11.0 µM 75% | [13]; at 33.0 µM 98% | [13]; at 100.0 µM 94% | [14]; at 33.0 µM 97% | [14]; at 100.0 µM 96% | [15]; [18] 95% | [15]; at 50.0 µM 90.5% | [16]; at 33.0 µM 97% | [16]; at 100.0 µM 95%
